Test results reported in PubChem BioAssay (EPA / NIEHS).
Activity calls are given as the source filed them. How the source made its calls: active means hit-call score of the fitted dose curve at least 0.9, where 1 is the maximum; inactive means score below 0.9.

Tests used:
Details in all cases: mRNA level, 48 h; actives raise or lower the signal
[1] = read-out: Keratin 19 (KRT19), KRT19 (gene 3880); assay: LTEA_HepaRG_KRT19: Life Technologies and Expression Analysis (LTEA) Assay for Keratin 19 (KRT19) using HepaRG (AID 2283512)
In short: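 Differentiated human HepaRG cells, plated 48 h, were exposed in duplicate for 48 h in serum-free induction medium to eight half-log concentrations up to 100 uM in 0.5% DMSO. KRT19 mRNA was quantified by qRT-PCR, normalized to ACTB, GAPDH and POLR2A, and fitted bidirectionally versus DMSO.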

[2] = read-out: JUN Transcription Factor, JUN (gene 3725); assay: LTEA_HepaRG_JUN: Life Technologies and Expression Analysis (LTEA) Assay for JUN Transcription Factor using HepaRG (AID 2283513)
In short: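 Read-out is JUN transcript level by TaqMan qRT-PCR, normalized to ACTB, GAPDH and POLR2A, after 48 h chemical treatment of HepaRG cells. Concentration-response spanned eight half-log points up to 100 uM in 0.5% DMSO.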

[3] = read-out: Lipase C (LIPC), LIPC (gene 3990); assay: LTEA_HepaRG_LIPC: Life Technologies and Expression Analysis (LTEA) Assay for Lipase C (LIPC) using HepaRG (AID 2283514)
In short: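 LIPC expression was quantified by qRT-PCR against three housekeeping genes (ACTB, GAPDH, POLR2A). Differentiated human HepaRG cells received eight half-log doses (top 100 uM, 0.5% DMSO) in duplicate for 48 h; fitting bidirectional relative to DMSO.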

[4] = read-out: Lipoprotein lipase (LPL), LPL (gene 4023); assay: LTEA_HepaRG_LPL: Life Technologies and Expression Analysis (LTEA) Assay for Lipoprotein lipase (LPL) using HepaRG (AID 2283515)
In short: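 LPL transcript levels quantified by TaqMan qRT-PCR against three housekeeping genes after 48 h chemical treatment of HepaRG cells. Eight-point half-log series from 100 uM in 0.5% DMSO, tested in duplicate; bidirectional fitting versus vehicle.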

[5] = read-out: MicroRNA 122 (MIR122), gene 406906; assay: LTEA_HepaRG_MIR122: Life Technologies and Expression Analysis (LTEA) Assay for MicroRNA 122 (MIR122) using HepaRG (AID 2283516); further: the transcript read is the microRNA miR-122
In short: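 Human liver HepaRG cultures receive test chemicals for 48 h at eight half-log concentrations from 100 uM. Expression is quantified by qRT-PCR with ACTB/GAPDH/POLR2A normalization and fitted bidirectionally against 0.5% DMSO.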

[6] = read-out: matrix metalloproteinase-10 (MMP10), MMP10 (gene 4319); assay: LTEA_HepaRG_MMP10: Life Technologies and Expression Analysis (LTEA) Assay for matrix metalloproteinase-10 (MMP10) using HepaRG (AID 2283517)
In short: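 Expression measured by TaqMan qRT-PCR with ACTB/GAPDH/POLR2A normalisation after 48 h chemical exposure of HepaRG cells. Eight half-log concentrations, top 100 uM, 0.5% DMSO vehicle, duplicates; gain or loss fitted against vehicle.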

MYC, MYC (gene 4609) = assay: LTEA_HepaRG_MYC: Life Technologies and Expression Analysis (LTEA) Assay for MYC using HepaRG (AID 2283518)
In short: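 Differentiated human HepaRG cells, plated 48 h then switched to serum-free induction medium, were exposed in duplicate for 48 h to 8-point half-log series up to 100 uM in 0.5% DMSO. MYC mRNA measured by qRT-PCR, normalized to ACTB/GAPDH/POLR2A.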

[7] = read-out: matrix metalloproteinase-3 (MMP3), MMP3 (gene 4314); assay: LTEA_HepaRG_MMP3: Life Technologies and Expression Analysis (LTEA) Assay for matrix metalloproteinase-3 (MMP3) using HepaRG (AID 2283519)
In short: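 Fluidigm-based TaqMan qRT-PCR, normalized to ACTB, GAPDH and POLR2A and fitted bidirectionally versus 0.5% DMSO, measured transcript levels. Treatment: duplicate 48 h exposures of HepaRG cells, ~100,000/well, to eight half-log concentrations topping at 100 uM.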

[8] = read-out: Paternally Expressed 10 (PEG10), PEG10 (gene 23089); assay: LTEA_HepaRG_PEG10: Life Technologies and Expression Analysis (LTEA) Assay for Paternally Expressed 10 (PEG10) using HepaRG (AID 2283520)
In short: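 Human HepaRG cultures are dosed for 48 h across an eight-point half-log series starting at 100 uM, with 0.5% DMSO as vehicle and baseline. Gain or loss of PEG10 transcript is measured by qRT-PCR and fitted in both directions.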

[9] = read-out: Protein phosphatase 2A (PPP2R4), PTPA (gene 5524); assay: LTEA_HepaRG_PPP2R4: Life Technologies and Expression Analysis (LTEA) Assay for Protein phosphatase 2A (PPP2R4) using HepaRG (AID 2283522)
In short: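 Cells were plated, cultured 48 h, switched to serum-free induction medium, then dosed for 48 h (8 points, max 100 uM, 0.5% DMSO). RNA was isolated and PPP2R4 expression measured by TaqMan qRT-PCR.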

[10] = read-out: Phosphatase and tensin (PTEN), PTEN (gene 5728); assay: LTEA_HepaRG_PTEN: Life Technologies and Expression Analysis (LTEA) Assay for Phosphatase and tensin (PTEN) using HepaRG (AID 2283523)
In short: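 Read-out: TaqMan qRT-PCR of PTEN transcript, normalized to three housekeeping genes, fitted in both directions against 0.5% DMSO. Differentiated human HepaRG cultures received chemicals for 48 h, eight-point half-log series topping at 100 uM.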

[11] = read-out: solute carrier (SLC22A1), SLC22A1 (gene 6580); assay: LTEA_HepaRG_SLC22A1: Life Technologies and Expression Analysis (LTEA) Assay for solute carrier (SLC22A1) using HepaRG (AID 2283524)
In short: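 Transcript level of SLC22A1 quantified by qRT-PCR (normalized to three housekeeping genes) after 48 h chemical exposure of HepaRG cells, eight concentrations up to 100 µM, half-log steps, 0.5% DMSO vehicle. Gain or loss relative to DMSO fitted bidirectionally.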

[12] = read-out: Pyruvate Dehydrogenase Kinase 4 (PDK4), PDK4 (gene 5166); assay: LTEA_HepaRG_PDK4: Life Technologies and Expression Analysis (LTEA) Assay for Pyruvate Dehydrogenase Kinase 4 (PDK4) using HepaRG (AID 2283525)
In short: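 Readout is qRT-PCR of PDK4 transcript, normalized to three housekeeping genes, with bidirectional fitting against 0.5% DMSO vehicle. Differentiated HepaRG cells were treated 48 h in serum-free induction medium, duplicate wells, eight-point half-log series topping at 100 uM.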

[13] = read-out: NAD(P)H dehydrogenase [quinone] 1 (NQO1), NQO1 (gene 1728); assay: LTEA_HepaRG_NQO1: Life Technologies and Expression Analysis (LTEA) Assay for NAD(P)H dehydrogenase [quinone] 1 (NQO1) using HepaRG (AID 2283526)
In short: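 Transcript induction or suppression is quantified by qRT-PCR in human HepaRG liver cells dosed for 48 hours. Eight half-log concentrations topping at 100 uM are used, with 0.5% DMSO as vehicle and baseline.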

[14] = read-out: Nuclear factor erythroid 2-related factor 2 (Homo sapiens) (UniProt Q16236); assay: LTEA_HepaRG_NFE2L2: Life Technologies and Expression Analysis (LTEA) Assay for Nuclear factor erythroid 2-related factor 2 (NFE2L2) Transcription Factor using HepaRG (AID 2283527);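 further: TaqMan qRT-PCR transcript level normalised to ACTB GAPDH and POLR2A housekeeping genes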
In short: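 NFE2L2 transcript level was read by qRT-PCR (housekeeping ACTB/GAPDH/POLR2A normalisation) after 48 h chemical treatment of HepaRG in serum-free induction medium. Duplicate 8-point half-log curves, top 100 uM, 0.5% DMSO vehicle; up- or down-regulation fitted against vehicle.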

[15] = read-out: succinate dehydrogenase complex iron sulfur subunit B (SDHB), SDHB (gene 6390); assay: LTEA_HepaRG_SDHB: Life Technologies and Expression Analysis (LTEA) Assay for succinate dehydrogenase complex iron sulfur subunit B (SDHB) using HepaRG (AID 2283528)
In short: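 Readout is SDHB transcript level by qRT-PCR, normalised to three housekeeping genes and fitted bidirectionally against 0.5% DMSO vehicle. Human HepaRG cells were treated for 48 h at up to 100 uM.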

[16] = read-out: Signal transducer and activator of transcription 3 (Homo sapiens) (UniProt P40763); assay: LTEA_HepaRG_STAT3: Life Technologies and Expression Analysis (LTEA) Assay for Signal transducer and activator of transcription (STAT3) using HepaRG (AID 2283529)
In short: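 STAT3 transcript quantified by qRT-PCR against three housekeeping genes (ACTB, GAPDH, POLR2A), fitted both directions relative to DMSO. HepaRG cultures exposed 48 h to eight half-log concentrations, top 100 uM, 0.5% DMSO, serum-free induction medium.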

[17] = read-out: solute carrier (SLCO1B1), SLCO1B1 (gene 10599); assay: LTEA_HepaRG_SLCO1B1: Life Technologies and Expression Analysis (LTEA) Assay for solute carrier (SLCO1B1) using HepaRG (AID 2283530)
In short: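 Differentiated human HepaRG cells, plated 48 h, switched to serum-free induction medium and exposed in duplicate for 48 h to 8 half-log concentrations (top 100 uM) in 0.5% DMSO. SLCO1B1 mRNA by TaqMan qRT-PCR, normalized to ACTB/GAPDH/POLR2A.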

[18] = read-out: sulfotransferase 2A1 (SULT2A1), SULT2A1 (gene 6822); assay: LTEA_HepaRG_SULT2A1: Life Technologies and Expression Analysis (LTEA) Assay for sulfotransferase 2A1 (SULT2A1) using HepaRG (AID 2283531)
In short: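 Differentiated human HepaRG cells in serum-free induction medium were exposed for 48 h to eight half-log concentrations (top 100 uM, 0.5% DMSO). SULT2A1 mRNA was measured by qRT-PCR, normalized to ACTB, GAPDH and POLR2A, and fitted bidirectionally against DMSO.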

[19] = read-out: Transforming Growth Factor (TGFA), TGFA (gene 7039); assay: LTEA_HepaRG_TGFA: Life Technologies and Expression Analysis (LTEA) Assay for Transforming Growth Factor (TGFA) using HepaRG (AID 2283532)
In short: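 TGFA transcript quantified by qRT-PCR (Fluidigm arrays) against three housekeeping genes, after 48 hours chemical treatment of HepaRG cells. Top concentration 100 uM with half-log dilutions, 8 points, duplicates, 0.5% DMSO.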

Measured: outcome

Sequence of Signal transducer and activator of transcription 3 (Homo sapiens) (P40763 whole entry, looked up): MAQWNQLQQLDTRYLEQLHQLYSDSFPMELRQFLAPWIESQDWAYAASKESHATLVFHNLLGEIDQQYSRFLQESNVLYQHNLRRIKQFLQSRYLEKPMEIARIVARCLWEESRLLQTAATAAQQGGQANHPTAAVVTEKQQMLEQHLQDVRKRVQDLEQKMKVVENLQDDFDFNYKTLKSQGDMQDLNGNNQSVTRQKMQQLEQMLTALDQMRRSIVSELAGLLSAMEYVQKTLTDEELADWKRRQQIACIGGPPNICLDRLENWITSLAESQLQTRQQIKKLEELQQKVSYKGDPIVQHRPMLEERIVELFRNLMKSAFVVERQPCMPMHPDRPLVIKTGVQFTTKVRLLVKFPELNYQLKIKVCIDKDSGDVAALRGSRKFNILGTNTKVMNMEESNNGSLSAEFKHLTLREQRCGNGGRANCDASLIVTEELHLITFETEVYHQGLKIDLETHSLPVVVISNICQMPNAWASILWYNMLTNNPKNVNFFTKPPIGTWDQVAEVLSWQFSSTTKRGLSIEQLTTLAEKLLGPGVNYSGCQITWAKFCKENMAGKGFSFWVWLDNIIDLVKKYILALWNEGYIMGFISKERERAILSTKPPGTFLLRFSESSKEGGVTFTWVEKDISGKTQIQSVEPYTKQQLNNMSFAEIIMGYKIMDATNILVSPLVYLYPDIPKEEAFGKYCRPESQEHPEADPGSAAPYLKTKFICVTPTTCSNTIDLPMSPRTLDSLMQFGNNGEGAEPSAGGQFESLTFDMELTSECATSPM
Sequence of Nuclear factor erythroid 2-related factor 2 (Homo sapiens) (Q16236 whole entry, looked up): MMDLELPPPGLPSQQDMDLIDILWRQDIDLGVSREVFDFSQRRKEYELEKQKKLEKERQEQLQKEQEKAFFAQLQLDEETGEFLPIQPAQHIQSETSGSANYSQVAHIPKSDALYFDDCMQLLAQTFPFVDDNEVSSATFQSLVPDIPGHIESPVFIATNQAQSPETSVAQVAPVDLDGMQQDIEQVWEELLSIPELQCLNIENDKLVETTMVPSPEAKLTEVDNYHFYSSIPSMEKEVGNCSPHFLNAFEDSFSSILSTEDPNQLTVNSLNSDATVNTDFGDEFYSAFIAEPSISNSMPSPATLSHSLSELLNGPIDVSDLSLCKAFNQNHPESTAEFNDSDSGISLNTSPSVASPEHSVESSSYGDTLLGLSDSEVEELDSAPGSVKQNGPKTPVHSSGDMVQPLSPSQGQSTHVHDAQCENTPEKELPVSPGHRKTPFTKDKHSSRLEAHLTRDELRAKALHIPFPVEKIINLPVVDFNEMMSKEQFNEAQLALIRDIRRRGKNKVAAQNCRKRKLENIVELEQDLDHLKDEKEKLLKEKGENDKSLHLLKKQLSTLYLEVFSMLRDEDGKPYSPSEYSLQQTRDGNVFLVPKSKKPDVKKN

CS(=O)(=O)OCCCCOS(C)(=O)=O
inactive: all assays above
